Most compounds without a hit are left out; they make up all but 3.1% or so of the library.
Calb FLC – C. albicans growth inhibition with fluconazole, primary screen, CaCi-2 strain, Alamar Blue fluorescence | growth inhibition, % (no concentration beside the values) | C. albicans CaCi-2 (fluconazole-resistant clinical isolate) + fluconazole, 48 h | 0.57% of 300,000 active | AID 1979, 2009;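 active means growth inhibition above about 58% in most replicates, limit read from the data, passing the limit was not always enough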;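 further: all wells also contain fluconazole at 8 µg/ml as a sub-toxic cotreatment; 0% = median of DMSO wells and 100% = median of geldanamycin control wells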
FAS TE block – FAS thioesterase domain inhibitors, primary screen, biochemical, fluorescence intensity, uHTS. Fatty acid synthase (Homo sapiens), P49327. recombinant FAS-TE, OMFH fluorogenic substrate, fluorescence endpoint. inhibition, % at 15 µM. 0.67% of 360,000 active. AID 602261, 2012;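 active means compounds whose normalised, plate-corrected inhibition of enzyme fluorescence in the single-dose primary screen is 50% or more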;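 further: 0% = DMSO with enzyme and 100% = substrate without enzyme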
Mot1-301 SUMO – yeast Mot1-301 growth rescue at high temperature, primary screen, SUMOylation pathway inhibitor project, S. cerevisiae, ATP luminescence, 38.5C. S. cerevisiae Mot1-301 growth rescue; percent above DMSO median, 100 means doubled. growth rescue, % at 18.8 µM. 1% of 320,000 active. AID 2716, 2010;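 active means every valid replicate shows activation above 250% relative to neutral control wells; inactive means the rest, any valid replicate at or below 250%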;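 further: OY570 slx delta 5 strain wells were the positive control but not used for scaling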
NadD inh – inhibitors of S. aureus NadD, primary screen, biochemical, colorimetric, uHTS. purified NadD enzyme, colorimetric absorbance read-out. inhibition, % at 20 µM. 0.78% of 360,000 active. AID 602399, 2012; in the data active means inhibition above about 26%
ATG4B inh – ATG4B protease inhibitors, primary screen, biochemical, fluorescence, uHTS; Cysteine protease ATG4B (Homo sapiens), Q9Y4P1; ATG4B cleavage of LC3-PLA2, NBD-HPC fluorescence, 1 h; inhibition, % at 8.33 µM; 0.51% of 340,000 active; AID 504462, 2011; in the data active means inhibition above about 40%
NadD inh conf – inhibitors of S. aureus NadD, confirmation, biochemical, colorimetric, single concentration | shares compounds with NadD inh | purified S. aureus NadD, colorimetric enzyme assay | inhibition, % at 20 µM | 13% of 2,000 active | AID 624309, 2012; in the data active means inhibition mostly above about 42%, no sharp cut-off; inactive means mostly below about 42%
* marks the source's active call; other numbers are inactive results; nt = no result given.

SMILES	Calb FLC	FAS TE block	Mot1-301 SUMO	NadD inh	ATG4B inh	NadD inh conf
O=C(N/N=C\c1cccc(Cl)c1)c1ccc(Cn2cc(Br)c([N+](=O)[O-])n2)o1	-14	38	-12	8	-3	nt
CC(C)c1ccc(-c2c(NCCc3ccccc3)c(=O)c2=O)cc1	-5	-8	-7	-1	-2	nt
COc1ccc(/C=N\NS(=O)(=O)c2ccc(Br)cc2)cc1COc1ccccc1[N+](=O)[O-]	3	14	-11	46*	-4	27
COc1cc(/C=c2\sc3n(c2=O)C(c2ccccc2)C(c2ccccc2)=NN=3)ccc1O (stereo not given)	nt	27	-12	29*	-14	51*
O=C(N/N=C/c1c(Nc2cccc(C(F)(F)F)c2)nc2ccccn2c1=O)c1ccccc1[N+](=O)[O-]	-23	7	-5	32*	-5	5
Cc1cccn2c(=O)c3cc(C(N)=S)c(=N)n(CCCOC(C)C)c3nc12	-11	-15	3	52*	-1	2
COc1ccc(C(=O)Nc2nnc(SCC(=O)NC3CC3)s2)cc1	-5	-3	4	-2	-1	nt
CC1CCCN(S(=O)(=O)c2ccc(NC(=O)c3cccc(-n4cnnn4)c3)cc2)C1 (stereo not given)	1	22	13	1	-27	nt
O=C(N/N=C/c1cc([N+](=O)[O-])ccc1Cl)c1cc(-c2ccccc2)nc2ccccc12	3	-6	115	36*	6	-1
COc1ccc(C(=O)Nc2cc(C)nn2-c2cccc(F)c2)cc1OC	3	-3	-17	-12	-5	nt
CC(C)C[C@@H](CN1CCC[C@H]1CN1C(=O)C(=O)NC[C@@H]1Cc1ccccc1)N1C[C@H](Cc2ccccc2)N(CC2CCCCC2)C(=O)C1=O	nt	3	nt	33*	nt	29
CCOC(=O)C1=C(C)N=c2s/c(=C\c3ccc(O)c([N+](=O)[O-])c3)c(=O)n2C1c1ccccc1OC (stereo not given)	45	37	-9	38*	5	5
Cc1nc2c(=O)[nH]n(C)c2nc1C	nt	-11	nt	5	nt	nt
COc1ccc2c3c(cccc13)N(C)N=C2C	-5	-14	-11	52*	-13	9
Cc1cc(Nc2ccc(O)cc2)ccc1N	nt	nt	-30	nt	nt	nt
Cc1ccc(NC(=O)c2cc(C(=O)c3cc(Cl)ccc3O)cn(-c3ccc(C)cc3)c2=O)cc1	-3	39	2	31*	-1	-11
S=c1[nH]nc(-c2cc(-c3ccccc3)n[nH]2)n1/N=C/C=C/c1ccccc1	23	5	-7	33*	-6	19
N#C/C(=C/c1ccc(-c2cccc([N+](=O)[O-])c2)o1)C(=O)Nc1nc(-c2cccs2)cs1	nt	10	nt	46*	-2	-9
CCCn1c(C(C)Nc2nc(-c3ccc(Cl)c([N+](=O)[O-])c3)cs2)nc2cc(Cl)c(N3CCCCC3)cc21 (stereo not given)	-2	21	-1	33*	-1	5
CC1CCCCN1C(=O)N[C@@H](Cc1ccccc1)C(=O)O (stereo not given in full)	23	-7	24	-2	4	nt
CCOC(=O)Cn1c(=NC(=O)c2sc3ccccc3c2Cl)sc2cc(S(N)(=O)=O)ccc21	1	-1	-9	51*	8	-2
COCCCn1c(N)c(-c2nc3ccccc3n2C)c2nc3ccccc3nc21	-35	2	71	-5	7	nt
COC(=O)c1ccccc1NS(=O)(=O)c1ccc(Cl)nc1	37	-1	-14	-5	-10	nt
O=C(NCc1ccc(F)cc1)c1cccnc1C(=O)O	0	-4	-5	-4	7	nt
COc1cc2oc(=O)cc(CN3CCN(c4ccc(Cl)c(Cl)c4)CC3)c2cc1Cl	nt	41	nt	39*	nt	13
Cn1c(=O)n(CCOc2ccccc2Cl)c2ccccc21	10	7	-6	-1	3	nt
Cc1ccc(C(=O)c2oc3ccccc3c2NC(=O)c2cc(-c3ccccc3O)n[nH]2)cc1	-5	1	2	34*	22	5
Cn1ncc(Cl)c1C(=O)NC(=S)Nc1sc2c(c1C#N)CCCCC2	16	-6	5	29*	-11	3
